{"source": "PubChem BioAssay (Tox21)", "note": "Records with an inconclusive call do not appear. Values without a mark were called inactive. Calls of active or inactive are those of the source. The call rests on the fitted dose curve; in most records, active means well fitted cell-killing curve with a large enough effect in the repeat runs; inconclusive means weak or mixed curves, or effect the other way; inactive means flat fitted curve, though single readings scatter. On the % scale 0 is the no-effect control and ±100 the full control effect.", "data": [{"experiment": "qHTS assay to identify small molecule that activate the aryl hydrocarbon receptor (AhR) signaling pathway - cell viability counter screen (AID 743086);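 further: HepG2 liver cells carrying the AhR DRE luciferase reporter; nearly all actives have a fitted effect of over 45% in size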", "conditions": "HepG2-AhR-luc viability, CellTiter-Fluor, 24 h; series mostly up to 70.3 µM", "from_the_text": "U.S. Tox21 Program National Center for Advancing Translational Sciences [NCATS] NIH Chemical Genomics Center [NCGC] U.S. Environmental Protection Agency [EPA] National Institutes of Environmental Health Sciences [NIEHS] National Toxicology Program [NTP] U.S. Food and Drug Administration [FDA] Tox21 Assay overview: The Aryl hydrocarbon Receptor (AhR), a member of the family of basic helix-loop-helix transcription factors, is crucial to adaptive responses to environmental changes. AhR mediates cellular responses to environmental pollutants such as aromatic hydrocarbons through induction of phase I and II enzymes but also interacts with other nuclear receptor signaling pathways A cell based HepG2-AhR-luc assay (HG2L7.5c1 cell line, developed by Dr. Michael S. Denison, University of California at Davis) was used to assess the activation of AhR. HepG2 (human hepatocellular carcinoma) cells were stably transfected with an Ah receptor-responsive firefly luciferase reporter gene plasmid containing 20 dioxin responsive elements and luciferase reporter gene. Increased luciferase activity can be used to identify the compounds that induce AhR activation. The cytotoxicity of the compounds screened against the HepG2-AhR-luc cell line was tested in parallel by measuring the cell viability using CellTiter-Fluor assay in the same wells.\nTox21 Assay Protocol Summary: 4000 cells in 5 uL/well were dispensed into white wall/solid bottom 1536-well plates using a Multidrop Combi (Thermo Fisher Scientific Inc., Waltham, MA) dispenser. After the assay plates were incubated at 37C for 5 h, 23 nL of compound or DMSO vehicle was transferred to the assay plates by a pintool station (Kalypsys, San Diego, CA). The plates were incubated at 37C for 24 hr. For cell viability measurement, 1 ul/well of CellTiter-Fluor reagent (Promega, Madison, WI) was added into the assay plates using a Flying Reagent Dispenser (FRD) (Aurora Discovery, CA),and then the assay plates were incubated at 37C for 30 min. The fluorescence intensity in the plates was measured using a ViewLux plate reader (PerkinElmer, Shelton, CT), followed by the addition of 4 uL of ONE-Glo Luciferase Assay reagent (Promega) using an FRD (Aurora Discovery). After the assay plates were incubated at room temperature for 30 min, luminescence intensity was measured using a ViewLux plate reader (Perkin Elmer).", "values": [{"compound": "O=c1oc2c(O)c(O)cc3c(=O)oc4c(O)c(O)cc1c4c23", "outcome": "inactive"}, {"compound": "CCCCCCCCc1ccc(S(=O)(=O)O)cc1", "outcome": "inactive"}, {"compound": "C=CCCCCCCCCO", "outcome": "inactive"}, {"compound": "O=c1[nH]c(=O)n([C@H]2C[C@H](O)[C@@H](CO)O2)cc1C(F)(F)F", "outcome": "inactive"}, {"compound": "CO[Si](C)(C)OC", "outcome": "inactive"}, {"compound": "CCCN(CCC)C(=O)C(CCC(=O)O)NC(=O)c1ccccc1", "note": "(stereo not given)", "outcome": "inactive"}, {"compound": "C=CCc1cc(OC)c(O)c(C(=O)NCCO)c1", "outcome": "inactive"}, {"compound": "O=C1CCCCCCCCCCC(=O)OCCO1", "outcome": "inactive"}, {"compound": "CC(C)(C)c1ccc(OC(=O)c2ccccc2O)cc1", "outcome": "inactive"}, {"compound": "NC(=O)Cc1cccc(C(=O)c2ccccc2)c1N", "outcome": "inactive"}, {"compound": "COC(=O)c1ccc(OC)cc1", "outcome": "inactive"}, {"compound": "Cc1ncc(CO)c(CN)c1O", "outcome": "inactive"}, {"compound": "C[C@@H]1CN(c2c(F)c(F)c3c(=O)c(C(=O)O)cn(C4CC4)c3c2F)C[C@H](C)N1", "outcome": "inactive"}, {"compound": "Cn1cnc2c(F)c(Nc3ccc(Br)cc3Cl)c(C(=O)NOCCO)cc21", "outcome": "inactive"}, {"compound": "CC(C)(C)c1cccc(O)c1", "outcome": "inactive"}, {"compound": "CN(C)CC[C@@H](c1ccc(Cl)cc1)c1ccccn1", "outcome": "inactive"}, {"compound": "C=Cc1ccccc1", "outcome": "inactive"}, {"compound": "CC(C)Nc1nc(N)nc(Cl)n1", "outcome": "inactive"}, {"compound": "CS(=O)(=O)c1ccc([C@@H](O)[C@@H](CF)NC(=O)C(Cl)Cl)cc1", "outcome": "inactive"}, {"compound": "Cc1c(-c2ccccc2)oc2c(C(=O)OCCN3CCCCC3)cccc2c1=O", "outcome": "inactive"}, {"compound": "O=S(=O)(O)C(F)(F)F", "outcome": "inactive"}, {"compound": "COc1ccc2nc(NC(=O)Nc3ccccc3)sc2c1", "outcome": "inactive"}, {"compound": "O=C1CCN(c2ccccc2)N1", "outcome": "inactive"}, {"compound": "CC(=O)OC(C)OC(C)=O", "outcome": "inactive"}, {"compound": "CC(=O)OC1C2(C)CCC(C2)C1(C)C", "note": "(stereo not given)", "outcome": "inactive"}, {"compound": "NC1=NCC2c3ccccc3Cc3ccccc3N12", "note": "(stereo not given)", "outcome": "inactive"}, {"compound": "NNS(=O)(=O)c1ccc(Oc2ccc(S(=O)(=O)NN)cc2)cc1", "outcome": "inactive"}, {"compound": "CCOc1ccc(OCC)c(Cl)c1", "outcome": "inactive"}, {"compound": "CCN(O)CC", "outcome": "inactive"}, {"compound": "O=C(CC(=O)C(F)(F)F)c1ccccc1", "outcome": "inactive"}, {"compound": "CCCC1CCC(=O)O1", "note": "(stereo not given)", "outcome": "inactive"}, {"compound": "CC(=O)N[C@@H](CC(C)C)C(=O)O", "outcome": "inactive"}, {"compound": "O=C1CCCCC1C1CCCCC1", "note": "(stereo not given)", "outcome": "inactive"}, {"compound": "C[C@]12C(=O)OC(=O)[C@H]1[C@H]1C=C[C@@H]2C1", "outcome": "inactive"}, {"compound": "NC(Cc1ccc(F)cc1)C(=O)O", "note": "(stereo not given)", "viability change, negative = cytotoxic": "2.78% [at 8.47 µM]"}, {"compound": "Cc1cc(NS(=O)(=O)c2ccc(N)cc2)nc(C)n1", "outcome": "inactive"}, {"compound": "O=C(C(Cl)Cl)N1CCOC12CCCCC2", "outcome": "inactive"}, {"compound": "CCC(=O)O[C@]1(C(=O)SCF)[C@H](C)C[C@H]2[C@@H]3C[C@H](F)C4=CC(=O)C=C[C@]4(C)[C@@]3(F)[C@@H](O)C[C@@]21C", "outcome": "inactive"}, {"compound": "CCOc1ccc2nc(N)sc2c1", "outcome": "inactive"}, {"compound": "CN(C)Cc1ccccc1", "outcome": "inactive"}]}]}
